Results as given in PMC7862700, “An all-to-all approach to the identification of sequence-specific readers for epigenetic DNA modifications on cytosine”.

Experiments:
Assay in all cases: DAPPL (digital affinity profiling via proximity ligation, sequencing); 10 mM Tris-HCl pH 7.5, 50 mM NaCl, 1 mM DTT, 4% glycerol, room temperature, 30 min; GST-TFs on glutathione beads, 16-mer random dsDNA library, 0.1% formaldehyde crosslink after washing; high values mean tight binding
[1] = biological target: T1, FLI1 (Homo sapiens, UniProt Q01543 1-452); settings: protein: recombinant; tags: N-terminal GST; dsDNA, one strand shown
T1 sequence: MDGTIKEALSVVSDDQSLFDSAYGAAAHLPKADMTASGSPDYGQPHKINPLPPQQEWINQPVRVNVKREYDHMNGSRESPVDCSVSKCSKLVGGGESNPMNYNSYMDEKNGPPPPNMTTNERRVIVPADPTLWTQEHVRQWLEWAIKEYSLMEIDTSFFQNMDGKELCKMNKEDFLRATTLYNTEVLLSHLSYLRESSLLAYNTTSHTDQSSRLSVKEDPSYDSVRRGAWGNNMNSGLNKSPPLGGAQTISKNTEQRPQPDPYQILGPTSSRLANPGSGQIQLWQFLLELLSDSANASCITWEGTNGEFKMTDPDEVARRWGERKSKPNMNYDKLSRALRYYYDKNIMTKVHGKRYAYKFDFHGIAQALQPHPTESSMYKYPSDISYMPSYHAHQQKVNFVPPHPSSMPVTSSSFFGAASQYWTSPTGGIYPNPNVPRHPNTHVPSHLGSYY
Procedure, shortened: (§1)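 Yeast served to express human transcription factors as GST fusions, which were then captured on glutathione beads and labelled with DNA barcodes. Pooled with a tag-only sample, they were incubated with 200 nmole of a 16-mer random double-stranded DNA library for 30 min at room temperature in Tris/NaCl/DTT/glycerol buffer, washed, crosslinked with 0.1% formaldehyde, ligated by proximity, amplified by PCR and sequenced. Dividing each hexamer's read frequency for a factor by its frequency for the tag-only sample gives the binding signal.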

[2] = biological target: T2, ELK1 (Homo sapiens, UniProt P19419 1-428); settings: protein: recombinant; tags: N-terminal GST; dsDNA, one strand shown
T2 sequence: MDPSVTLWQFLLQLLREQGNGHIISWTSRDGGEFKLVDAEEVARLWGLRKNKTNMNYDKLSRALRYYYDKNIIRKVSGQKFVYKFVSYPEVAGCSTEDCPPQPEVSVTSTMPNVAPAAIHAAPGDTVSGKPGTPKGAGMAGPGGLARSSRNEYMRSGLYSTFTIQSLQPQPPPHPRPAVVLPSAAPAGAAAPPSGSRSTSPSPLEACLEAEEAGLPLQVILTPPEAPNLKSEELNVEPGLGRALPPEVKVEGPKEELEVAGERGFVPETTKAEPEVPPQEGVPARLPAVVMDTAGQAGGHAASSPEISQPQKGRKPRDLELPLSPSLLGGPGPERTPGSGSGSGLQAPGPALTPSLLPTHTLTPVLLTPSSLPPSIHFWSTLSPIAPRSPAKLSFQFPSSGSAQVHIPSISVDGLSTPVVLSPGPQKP
Procedure, shortened: as §1

[3] = biological target: T3, GABPA (Homo sapiens, UniProt Q06546 1-454); settings: protein: recombinant; tags: N-terminal GST; dsDNA, one strand shown
T3 sequence: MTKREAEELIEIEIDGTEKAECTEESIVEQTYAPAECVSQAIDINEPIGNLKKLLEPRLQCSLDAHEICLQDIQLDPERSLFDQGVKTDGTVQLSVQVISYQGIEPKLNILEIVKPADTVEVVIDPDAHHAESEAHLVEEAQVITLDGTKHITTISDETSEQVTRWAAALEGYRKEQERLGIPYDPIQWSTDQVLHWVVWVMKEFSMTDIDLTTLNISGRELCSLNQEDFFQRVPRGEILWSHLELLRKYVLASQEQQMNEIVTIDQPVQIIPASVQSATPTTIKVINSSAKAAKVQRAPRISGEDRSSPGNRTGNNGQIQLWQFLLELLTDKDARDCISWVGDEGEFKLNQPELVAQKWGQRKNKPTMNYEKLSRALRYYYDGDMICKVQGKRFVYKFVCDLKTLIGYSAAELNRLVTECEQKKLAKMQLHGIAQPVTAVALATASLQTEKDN
Procedure, shortened: as §1

[4] = biological target: T4, ERG (Homo sapiens, UniProt P11308 1-479); settings: protein: recombinant; tags: N-terminal GST; dsDNA, one strand shown
T4 sequence: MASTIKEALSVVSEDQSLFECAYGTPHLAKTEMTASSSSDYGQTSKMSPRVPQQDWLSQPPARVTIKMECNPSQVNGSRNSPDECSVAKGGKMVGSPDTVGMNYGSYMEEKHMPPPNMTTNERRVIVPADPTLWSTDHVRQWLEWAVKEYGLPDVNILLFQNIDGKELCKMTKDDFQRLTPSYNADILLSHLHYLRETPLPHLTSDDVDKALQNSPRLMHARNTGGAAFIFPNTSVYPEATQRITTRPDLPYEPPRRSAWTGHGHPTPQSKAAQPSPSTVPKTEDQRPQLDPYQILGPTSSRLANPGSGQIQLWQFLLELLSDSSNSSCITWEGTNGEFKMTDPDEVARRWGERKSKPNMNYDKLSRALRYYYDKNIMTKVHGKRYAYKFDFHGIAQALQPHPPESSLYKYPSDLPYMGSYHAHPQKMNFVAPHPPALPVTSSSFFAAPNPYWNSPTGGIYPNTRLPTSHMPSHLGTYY
Procedure, shortened: as §1

[5] = biological target: ELF1 (Homo sapiens, UniProt P32519 1-619); settings: protein: recombinant; tags: N-terminal GST; dsDNA, one strand shown
Chain of ELF1 (P32519 whole entry): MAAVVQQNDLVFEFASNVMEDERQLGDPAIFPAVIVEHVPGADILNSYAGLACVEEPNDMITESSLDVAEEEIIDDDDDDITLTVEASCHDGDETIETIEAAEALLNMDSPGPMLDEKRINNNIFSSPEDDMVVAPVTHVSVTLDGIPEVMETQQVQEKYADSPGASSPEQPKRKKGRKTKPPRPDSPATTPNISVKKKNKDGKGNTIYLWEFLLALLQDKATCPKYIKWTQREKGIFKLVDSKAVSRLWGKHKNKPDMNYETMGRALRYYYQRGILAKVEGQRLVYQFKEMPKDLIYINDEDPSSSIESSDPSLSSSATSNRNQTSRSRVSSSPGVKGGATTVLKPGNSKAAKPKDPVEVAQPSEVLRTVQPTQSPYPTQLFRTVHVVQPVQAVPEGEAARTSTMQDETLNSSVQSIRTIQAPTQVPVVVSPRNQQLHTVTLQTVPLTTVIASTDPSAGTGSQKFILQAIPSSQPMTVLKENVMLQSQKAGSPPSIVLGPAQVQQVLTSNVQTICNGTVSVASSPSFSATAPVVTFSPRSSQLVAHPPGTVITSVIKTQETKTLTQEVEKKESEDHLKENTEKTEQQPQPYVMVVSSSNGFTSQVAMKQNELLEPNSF
Procedure, shortened: as §1

[6] = biological target: T5, EHF (Homo sapiens, UniProt Q9NZC4 1-300); settings: protein: recombinant; tags: N-terminal GST; dsDNA, one strand shown
T5 sequence: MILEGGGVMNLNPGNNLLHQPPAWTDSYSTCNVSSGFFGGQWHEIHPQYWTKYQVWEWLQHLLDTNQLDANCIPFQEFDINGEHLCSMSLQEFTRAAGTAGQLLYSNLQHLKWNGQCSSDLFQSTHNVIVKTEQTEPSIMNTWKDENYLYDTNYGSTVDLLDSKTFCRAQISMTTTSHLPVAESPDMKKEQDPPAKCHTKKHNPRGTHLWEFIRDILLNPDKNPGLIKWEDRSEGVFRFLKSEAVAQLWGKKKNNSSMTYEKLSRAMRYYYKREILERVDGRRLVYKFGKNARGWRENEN
Procedure, shortened: as §1

[7] = biological target: SPI1 (Homo sapiens, UniProt P17947 1-270); settings: protein: recombinant; tags: N-terminal GST; dsDNA, one strand shown
Procedure, shortened: as §1

[8] = biological target: SPIB (Homo sapiens, UniProt Q01892 1-262); settings: protein: recombinant; tags: N-terminal GST; dsDNA, one strand shown
Chain of SPIB (Q01892 whole entry): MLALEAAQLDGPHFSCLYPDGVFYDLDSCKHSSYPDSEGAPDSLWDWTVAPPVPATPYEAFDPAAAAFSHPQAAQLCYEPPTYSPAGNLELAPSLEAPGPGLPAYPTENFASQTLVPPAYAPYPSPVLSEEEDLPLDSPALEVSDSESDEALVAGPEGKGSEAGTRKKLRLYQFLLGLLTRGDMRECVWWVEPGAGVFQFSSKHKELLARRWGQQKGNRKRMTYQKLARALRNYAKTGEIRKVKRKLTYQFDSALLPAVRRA
Procedure, shortened: as §1

[9] = biological target: T6, ELK3 (Homo sapiens, UniProt P41970 1-407); settings: protein: recombinant; tags: N-terminal GST; dsDNA, one strand shown
T6 sequence: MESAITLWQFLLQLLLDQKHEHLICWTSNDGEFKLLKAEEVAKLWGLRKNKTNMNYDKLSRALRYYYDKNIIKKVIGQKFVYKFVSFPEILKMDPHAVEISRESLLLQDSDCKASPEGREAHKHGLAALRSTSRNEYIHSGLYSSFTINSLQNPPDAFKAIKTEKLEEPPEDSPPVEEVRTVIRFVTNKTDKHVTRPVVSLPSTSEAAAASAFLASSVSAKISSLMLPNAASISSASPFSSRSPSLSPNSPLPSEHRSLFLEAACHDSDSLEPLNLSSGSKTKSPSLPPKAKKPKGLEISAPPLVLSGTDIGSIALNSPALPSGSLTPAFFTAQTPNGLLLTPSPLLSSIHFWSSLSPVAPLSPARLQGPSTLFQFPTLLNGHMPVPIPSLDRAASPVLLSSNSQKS
Procedure, shortened: as §1

[10] = biological target: T7, FEV (Homo sapiens, UniProt Q99581 1-238); settings: protein: recombinant; tags: N-terminal GST; dsDNA, one strand shown
T7 sequence: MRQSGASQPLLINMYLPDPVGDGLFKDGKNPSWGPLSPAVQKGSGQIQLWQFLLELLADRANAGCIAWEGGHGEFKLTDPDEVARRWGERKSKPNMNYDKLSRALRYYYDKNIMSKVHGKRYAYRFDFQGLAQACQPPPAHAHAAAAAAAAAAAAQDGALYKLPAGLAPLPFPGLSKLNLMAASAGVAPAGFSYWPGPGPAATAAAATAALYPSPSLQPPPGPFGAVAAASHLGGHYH
Procedure, shortened: as §1

[11] = biological target: ETV5 (Homo sapiens, UniProt P41161 1-510); settings: protein: recombinant; tags: N-terminal GST; dsDNA, one strand shown
Chain of ETV5 (P41161 whole entry): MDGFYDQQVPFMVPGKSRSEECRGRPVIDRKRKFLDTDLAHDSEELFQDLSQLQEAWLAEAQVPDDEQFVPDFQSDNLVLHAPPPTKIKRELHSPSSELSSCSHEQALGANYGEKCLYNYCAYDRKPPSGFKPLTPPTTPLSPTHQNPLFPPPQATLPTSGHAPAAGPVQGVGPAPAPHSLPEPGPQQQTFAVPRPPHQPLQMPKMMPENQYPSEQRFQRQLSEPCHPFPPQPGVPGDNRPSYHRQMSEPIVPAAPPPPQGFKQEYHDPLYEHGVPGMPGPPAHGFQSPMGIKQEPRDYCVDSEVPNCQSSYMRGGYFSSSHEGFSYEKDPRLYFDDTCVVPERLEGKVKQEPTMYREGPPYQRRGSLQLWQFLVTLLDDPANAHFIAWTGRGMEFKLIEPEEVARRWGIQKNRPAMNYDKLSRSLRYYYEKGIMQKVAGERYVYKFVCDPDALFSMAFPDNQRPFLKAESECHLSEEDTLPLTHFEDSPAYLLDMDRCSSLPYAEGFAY
Procedure, shortened: as §1

[12] = biological target: HSF1 (Homo sapiens, UniProt Q00613 1-529); settings: protein: recombinant; tags: N-terminal GST; chain copies: 3; dsDNA, one strand shown
Chain of HSF1 (Q00613 whole entry): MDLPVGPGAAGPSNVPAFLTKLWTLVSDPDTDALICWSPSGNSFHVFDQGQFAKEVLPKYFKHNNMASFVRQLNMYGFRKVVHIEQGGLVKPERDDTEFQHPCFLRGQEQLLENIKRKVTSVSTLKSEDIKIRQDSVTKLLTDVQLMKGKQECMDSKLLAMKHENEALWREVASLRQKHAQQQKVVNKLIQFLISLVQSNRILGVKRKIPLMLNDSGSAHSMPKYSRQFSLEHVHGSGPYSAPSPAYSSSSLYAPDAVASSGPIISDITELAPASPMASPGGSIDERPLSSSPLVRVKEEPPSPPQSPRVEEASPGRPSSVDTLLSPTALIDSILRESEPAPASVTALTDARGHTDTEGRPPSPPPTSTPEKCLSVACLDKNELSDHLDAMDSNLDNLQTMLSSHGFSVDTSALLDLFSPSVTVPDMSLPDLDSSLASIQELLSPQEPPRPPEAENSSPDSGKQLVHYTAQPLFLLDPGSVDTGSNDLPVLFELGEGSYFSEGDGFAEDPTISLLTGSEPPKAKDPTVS
Procedure, shortened: as §1

[13] = biological target: T8, SPIC (Homo sapiens, UniProt Q8N5J4 1-248); settings: protein: recombinant; tags: N-terminal GST; dsDNA, one strand shown
T8 sequence: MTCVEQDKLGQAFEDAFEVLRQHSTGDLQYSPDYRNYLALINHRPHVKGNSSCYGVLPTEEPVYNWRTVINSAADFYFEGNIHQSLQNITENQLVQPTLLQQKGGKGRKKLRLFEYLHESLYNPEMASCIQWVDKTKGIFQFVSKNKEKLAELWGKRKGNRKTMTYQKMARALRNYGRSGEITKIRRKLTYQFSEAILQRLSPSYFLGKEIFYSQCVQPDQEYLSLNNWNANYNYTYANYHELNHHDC
Procedure, shortened: as §1

[14] = biological target: ELF4 (Homo sapiens, UniProt Q99607 1-663); settings: protein: recombinant; tags: N-terminal GST; dsDNA, one strand shown
Chain of ELF4 (Q99607 whole entry): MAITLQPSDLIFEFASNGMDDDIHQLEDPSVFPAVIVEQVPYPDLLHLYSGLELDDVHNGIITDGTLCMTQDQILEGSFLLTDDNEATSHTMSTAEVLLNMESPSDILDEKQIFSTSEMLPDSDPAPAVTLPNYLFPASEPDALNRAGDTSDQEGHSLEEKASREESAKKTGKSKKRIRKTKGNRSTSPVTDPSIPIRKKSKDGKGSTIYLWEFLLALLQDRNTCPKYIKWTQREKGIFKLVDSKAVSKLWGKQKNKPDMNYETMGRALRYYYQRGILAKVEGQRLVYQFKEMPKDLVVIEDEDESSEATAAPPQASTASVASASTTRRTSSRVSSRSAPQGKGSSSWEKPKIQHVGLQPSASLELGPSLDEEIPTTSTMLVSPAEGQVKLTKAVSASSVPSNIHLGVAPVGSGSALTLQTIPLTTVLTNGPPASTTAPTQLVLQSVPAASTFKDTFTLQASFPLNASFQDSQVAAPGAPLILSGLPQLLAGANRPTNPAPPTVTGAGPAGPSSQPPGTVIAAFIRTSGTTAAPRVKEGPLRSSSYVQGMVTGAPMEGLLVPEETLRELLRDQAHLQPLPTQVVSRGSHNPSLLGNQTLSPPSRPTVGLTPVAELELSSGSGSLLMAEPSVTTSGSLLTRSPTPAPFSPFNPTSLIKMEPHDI
Procedure, shortened: as §1

[15] = biological target: T9, ELK4 (Homo sapiens, UniProt P28324-2 1-405); settings: protein: recombinant; tags: N-terminal GST; dsDNA, one strand shown
T9 sequence: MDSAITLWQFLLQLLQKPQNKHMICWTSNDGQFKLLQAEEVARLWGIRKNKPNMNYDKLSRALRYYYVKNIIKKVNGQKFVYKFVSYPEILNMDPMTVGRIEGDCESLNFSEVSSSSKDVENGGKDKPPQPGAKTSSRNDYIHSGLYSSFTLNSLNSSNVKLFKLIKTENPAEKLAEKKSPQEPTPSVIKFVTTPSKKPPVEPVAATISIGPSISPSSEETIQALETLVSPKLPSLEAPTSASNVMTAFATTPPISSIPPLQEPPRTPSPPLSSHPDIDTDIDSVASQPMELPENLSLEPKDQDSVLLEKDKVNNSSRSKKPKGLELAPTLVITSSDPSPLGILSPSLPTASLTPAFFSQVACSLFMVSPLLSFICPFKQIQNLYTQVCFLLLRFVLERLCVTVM
Procedure, shortened: as §1

[16] = biological target: T10, ETV2 (Homo sapiens, UniProt O00321 1-342); settings: protein: recombinant; tags: N-terminal GST; dsDNA, one strand shown
T10 sequence: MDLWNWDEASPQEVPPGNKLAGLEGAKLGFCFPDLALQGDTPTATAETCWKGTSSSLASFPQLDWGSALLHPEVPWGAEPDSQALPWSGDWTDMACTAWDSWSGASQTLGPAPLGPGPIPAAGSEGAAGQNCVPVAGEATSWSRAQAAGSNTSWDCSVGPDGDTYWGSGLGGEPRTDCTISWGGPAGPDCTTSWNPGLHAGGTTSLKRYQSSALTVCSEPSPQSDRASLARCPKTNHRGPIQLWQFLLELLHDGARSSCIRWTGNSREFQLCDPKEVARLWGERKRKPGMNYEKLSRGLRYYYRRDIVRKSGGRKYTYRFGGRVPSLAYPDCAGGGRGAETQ
Procedure, shortened: as §1

[17] = biological target: T11, ELF3 (Homo sapiens, UniProt P78545 1-371); settings: protein: recombinant; tags: N-terminal GST; dsDNA, one strand shown
T11 sequence: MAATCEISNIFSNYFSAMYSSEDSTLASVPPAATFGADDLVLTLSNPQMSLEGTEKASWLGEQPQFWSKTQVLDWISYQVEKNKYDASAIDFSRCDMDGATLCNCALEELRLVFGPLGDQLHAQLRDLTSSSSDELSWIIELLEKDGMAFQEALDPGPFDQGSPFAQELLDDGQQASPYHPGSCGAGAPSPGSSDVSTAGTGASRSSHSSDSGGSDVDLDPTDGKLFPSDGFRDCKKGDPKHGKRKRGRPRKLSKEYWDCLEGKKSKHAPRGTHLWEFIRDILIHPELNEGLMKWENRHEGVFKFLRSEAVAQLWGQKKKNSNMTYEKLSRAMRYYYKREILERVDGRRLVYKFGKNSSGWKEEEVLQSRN
Procedure, shortened: as §1

[18] = biological target: CRX (Homo sapiens, UniProt O43186 1-299); settings: protein: recombinant; tags: N-terminal GST; dsDNA, one strand shown
Chain of CRX (O43186 whole entry): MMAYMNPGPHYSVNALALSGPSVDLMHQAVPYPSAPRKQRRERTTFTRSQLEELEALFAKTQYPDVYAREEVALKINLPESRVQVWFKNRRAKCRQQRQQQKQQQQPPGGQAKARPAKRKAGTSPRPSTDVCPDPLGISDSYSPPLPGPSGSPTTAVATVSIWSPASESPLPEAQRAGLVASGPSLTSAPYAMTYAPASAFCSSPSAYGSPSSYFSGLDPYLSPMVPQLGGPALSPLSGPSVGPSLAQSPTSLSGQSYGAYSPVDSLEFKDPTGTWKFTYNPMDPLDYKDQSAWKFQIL
Procedure, shortened: as §1

[19] = biological target: ETV1 (Homo sapiens, UniProt P50549 1-477); settings: protein: recombinant; tags: N-terminal GST; dsDNA, one strand shown
Chain of ETV1 (P50549 whole entry): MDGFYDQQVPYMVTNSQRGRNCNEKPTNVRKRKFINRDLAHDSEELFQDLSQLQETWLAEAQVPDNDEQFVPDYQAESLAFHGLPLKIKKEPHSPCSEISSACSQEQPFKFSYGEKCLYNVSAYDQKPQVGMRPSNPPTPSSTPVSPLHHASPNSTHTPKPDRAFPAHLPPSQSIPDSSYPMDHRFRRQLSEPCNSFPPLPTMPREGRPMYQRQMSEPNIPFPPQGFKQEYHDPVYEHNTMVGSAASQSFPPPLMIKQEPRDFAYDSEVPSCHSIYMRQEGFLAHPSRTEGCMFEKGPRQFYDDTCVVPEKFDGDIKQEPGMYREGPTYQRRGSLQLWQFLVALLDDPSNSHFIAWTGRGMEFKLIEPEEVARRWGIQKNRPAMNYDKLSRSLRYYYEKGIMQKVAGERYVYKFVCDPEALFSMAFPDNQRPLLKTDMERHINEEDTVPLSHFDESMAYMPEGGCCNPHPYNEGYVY
Procedure, shortened: as §1

For TCCCGG, the binding signal [1] was 2.29 fold enrichment (6-mer frequency, TF over GST control), the binding signal [2] was 2.07 fold enrichment (6-mer frequency, TF over GST control) and the binding signal [3] was 2.14 fold enrichment (6-mer frequency, TF over GST control). The binding signal [4] was 2.22 fold enrichment (6-mer frequency, TF over GST control), the binding signal [5] was 2.12 fold enrichment (6-mer frequency, TF over GST control) and the binding signal [6] was 2.19 fold enrichment (6-mer frequency, TF over GST control). The binding signal [7] was 2.01 fold enrichment (6-mer frequency, TF over GST control), the binding signal [8] was 2.43 fold enrichment (6-mer frequency, TF over GST control) and the binding signal [9] was 1.96 fold enrichment (6-mer frequency, TF over GST control). The binding signal [10] was 2.09 fold enrichment (6-mer frequency, TF over GST control), the binding signal [11] was 2.27 fold enrichment (6-mer frequency, TF over GST control) and the binding signal [12] was 1.37 fold enrichment (6-mer frequency, TF over GST control). The binding signal [13] was 2.35 fold enrichment (6-mer frequency, TF over GST control), the binding signal [14] was 2 fold enrichment (6-mer frequency, TF over GST control) and the binding signal [15] was 1.91 fold enrichment (6-mer frequency, TF over GST control). For the same sequence, the binding signal [16] was 2 fold enrichment (6-mer frequency, TF over GST control), the binding signal [17] was 2.17 fold enrichment (6-mer frequency, TF over GST control) and the binding signal [18] was 1.41 fold enrichment (6-mer frequency, TF over GST control). The binding signal [19] was 2.21 fold enrichment (6-mer frequency, TF over GST control).
